For 54 sequences, binding signal results are on record in PMC7819943, “Rice protein-binding microarrays: a tool to detect cis-acting elements near promoter regions in rice”.

Whole data set: some 68,000 sequences, median “fluorescence intensity (a.u.)” near 9,100, cut for the highest 2% near 16,000. The entries come from a sample that favours the highest values as a whole.

The target in the test is OsWRKY34 (Oryza sativa, UniProt Q0JBA9 1-250). The test can be described thus: protein-binding microarray (RPBM); PBS, 2% BSA, 51.3 ng/ul salmon testes DNA, 50 uM zinc acetate, 200 nM TF, 25 C, 1 h; high values mean tight binding. The following applies: protein: recombinant; tags: N-terminal polyhistidine and DsRed monomer fusion (pET32a); label: CyDye5-dUTP incorporated in the synthesized complementary strand; 3' TTTTT single-stranded linker to array surface; dsDNA, one strand shown. The essentials: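 Ni–NTA purification followed expression in E. coli BL21-CodonPlus of transcription factors fused N-terminally to a polyhistidine tag and DsRed. At 200 nM in PBS with 2% BSA, salmon testes DNA and 50 µM zinc acetate, the protein was incubated for 1 h at 25 °C with a custom Agilent array that had been primer-extended with Cy5-dUTP and blocked with 2% BSA. After washing, the array was read on an Axon 4000B scanner. The binding signal is per-feature fluorescence intensity in arbitrary units.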
Sequence of OsWRKY34 (Q0JBA9 entry or part of it): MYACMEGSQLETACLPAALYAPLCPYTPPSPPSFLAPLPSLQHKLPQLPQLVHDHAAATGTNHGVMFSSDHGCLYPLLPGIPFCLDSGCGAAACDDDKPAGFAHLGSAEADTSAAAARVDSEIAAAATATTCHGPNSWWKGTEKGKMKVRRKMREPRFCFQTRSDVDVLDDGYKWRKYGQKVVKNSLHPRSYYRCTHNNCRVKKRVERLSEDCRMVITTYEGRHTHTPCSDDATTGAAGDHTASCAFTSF
Regarding “TTTGTGTTGTCTAGACATTTTTTTCTATTTTTCACCTATTCGGAGTCACCTAGTGCAG”, the binding signal is 9190 fluorescence intensity (a.u.). To “TATTACTTCCTTCGTTTCAAAATGTTTGATACCGTTGACTCGGAGTCACCTAGTGCAG” belongs 12000 fluorescence intensity (a.u.); to “CTCCATCGCTTCGCTCTTCGCCGGATCTAGCACCGACGGTCGGAGTCACCTAGTGCAG”, 9000 fluorescence intensity (a.u.). In the case of “CTTCTTCCATCCAACCCATTGCATGGTGTATTTTCCATATCGGAGTCACCTAGTGCAG”, the binding signal is 8320 fluorescence intensity (a.u.). “TATCCGATCCATGGCGTTCTCTTGAGTCCAGAGAGTATTTCGGAGTCACCTAGTGCAG”: the binding signal is 8460 fluorescence intensity (a.u.). Take “TAGATGACGTCGTTGACTTTTTCTCACATGTTTGACCATTCGGAGTCACCTAGTGCAG”: the binding signal is 28800 fluorescence intensity (a.u.). In the case of “GCAGCCCTCAATTTCTATGGCGATCGCCTCTGCTTCGTCGCGGAGTCACCTAGTGCAG” it was 8440 fluorescence intensity (a.u.). Consider “ACTGTGGTTATCTTGCTATCTCTCCTACTCGCTCTGTCAACGGAGTCACCTAGTGCAG”, for which the binding signal is 16500 fluorescence intensity (a.u.). As to “GGAGAGGAGTGAGGAGGGATTGTGAGGTGGGGTCGGGGTGCGGAGTCACCTAGTGCAG”, the binding signal is 9030 fluorescence intensity (a.u.).

As to “CAGCCCACCGCCGCATCCTCGCAACCACTGTCTCGCTCTCCGGAGTCACCTAGTGCAG”, the binding signal was 17000 fluorescence intensity (a.u.). In the case of “TCCTTCCCTAAATGTTTGACGCCGTTGACTTTTTTAAACACGGAGTCACCTAGTGCAG” it was 16600 fluorescence intensity (a.u.). In the case of “TACTACACTATTAATATATGGTCCAACCTGTCATACACACCGGAGTCACCTAGTGCAG”, the binding signal was 10700 fluorescence intensity (a.u.). “CTTCCCTAAATGTTTAACGCCATTGACTTTTTTAAACATGCGGAGTCACCTAGTGCAG”: the binding signal was 12900 fluorescence intensity (a.u.).

“GCTCGCTTTCTCAGGTCTTTCTCTTCCCCGTATCCCCACTCGGAGTCACCTAGTGCAG”: the binding signal was 10500 fluorescence intensity (a.u.). Turning to “GCTGTGGCGGAGGTGGGGAGGTGGAGGTGGAGGGGAGATGCGGAGTCACCTAGTGCAG”, the binding signal was 24600 fluorescence intensity (a.u.). Regarding “GTTCTTGGTTCCTGCATTTCTTTTCTTTTTTGCCTTTGTTCGGAGTCACCTAGTGCAG”, the binding signal is 11300 fluorescence intensity (a.u.). “GGATACGGCACCTTTGCGAGCTGCGTCGACCGCTCCGCCGCGGAGTCACCTAGTGCAG”: the binding signal was 9650 fluorescence intensity (a.u.). With “GCGCGCCGCGCTCACGGGTGGGTCAAGGCAAGGGGAAGGGCGGAGTCACCTAGTGCAG”, the binding signal was 9400 fluorescence intensity (a.u.). In the case of “GTTTGGCCATGGTGCCGTCGTTGTCTCGTTGATGCTTAGTCGGAGTCACCTAGTGCAG” it was 10700 fluorescence intensity (a.u.). With “TTGTTGTTTTTCGGTACTGTTGATTGAATTAGTGTTATGTCGGAGTCACCTAGTGCAG”, the binding signal is 8120 fluorescence intensity (a.u.). In the case of “ACACCATTGACTTTTTAATATGTGTTTGACCATTCGTCTTCGGAGTCACCTAGTGCAG”, the binding signal was 19200 fluorescence intensity (a.u.). Take “GGTTTTGCAGGGCGAGGAGGGAGGGGAGGAGGGAAGGATGCGGAGTCACCTAGTGCAG”: the binding signal was 15900 fluorescence intensity (a.u.). In the case of “ATCGCGAAGTTCGCGACCCGATTCCTCTCCGCCCGCCATGCGGAGTCACCTAGTGCAG” it was 8380 fluorescence intensity (a.u.); in that of “CTCACCATTTCATTTTATTTTTCATTTTTCACCACAAATTCGGAGTCACCTAGTGCAG”, 9050 fluorescence intensity (a.u.); in that of “TTTCTTTTTTTTGCCTACCTTTACTTTACACCAAAAACTGCGGAGTCACCTAGTGCAG”, 8630 fluorescence intensity (a.u.). For “AGTTTTTCTAGTCCTTCTTAATGCATGTGTCACCTTCTAACGGAGTCACCTAGTGCAG”, the binding signal is 10300 fluorescence intensity (a.u.). Regarding “AGCTTCCTCCGTTTTTTTCTTTCTTTCTTTCTTTTTTTTTCGGAGTCACCTAGTGCAG”, the binding signal is 11800 fluorescence intensity (a.u.). In the case of “ATTTGATGCCGTTGACTTTTTTAAATATGTTTAACCGTTCCGGAGTCACCTAGTGCAG”, the binding signal is 33000 fluorescence intensity (a.u.). As for “ATTTTCTACTCTTTTGGTCCCACTAGTCATAGACTCTTTTCGGAGTCACCTAGTGCAG”, the binding signal was 10800 fluorescence intensity (a.u.). To “CACGAAGCCAGTCTAACCGCCATGTGTGGGCTTGTTTGACCGGAGTCACCTAGTGCAG” belongs 8700 fluorescence intensity (a.u.); to “TCAGTGTCGGCCGCGATGTCTTTGCAGCTTTGCTGGTTTTCGGAGTCACCTAGTGCAG”, 8090 fluorescence intensity (a.u.). On to “GTGGACTTTTTTCCTTCTCCTTTTCCTTTGTGTTGTTTCGCGGAGTCACCTAGTGCAG”, for which the binding signal is 8860 fluorescence intensity (a.u.).

“ACTTTTTAACCAACGTTTGACCATTCGTCTTATTCAAATTCGGAGTCACCTAGTGCAG”: the binding signal is 10600 fluorescence intensity (a.u.). As to “GGACCCACCTGCCGAACCAGCACGCATCGCGTCTCGCACCCGGAGTCACCTAGTGCAG”, the binding signal was 8590 fluorescence intensity (a.u.). To “AGGCTATCGTATGACTTTCTTCTGCTTTCATTTGTGTTCACGGAGTCACCTAGTGCAG” belongs 15300 fluorescence intensity (a.u.); to “GATTTGTATTGGTTTTAATAGTAGGGGAATTTCTATACCTCGGAGTCACCTAGTGCAG”, 8140 fluorescence intensity (a.u.); to “GGGATCTGAGGCGCGTTTCTTAATTTGCCTTCTCTTTGAGCGGAGTCACCTAGTGCAG”, 9220 fluorescence intensity (a.u.).

For “GTTTCCTGGTGGTCCAATATAATACCTAGATAAGGTGTATCGGAGTCACCTAGTGCAG”, the binding signal was 8510 fluorescence intensity (a.u.). Turning to “CTCTCGTTGTTTTTGCTCTTTTGGGTTCGCTCGGAAGATGCGGAGTCACCTAGTGCAG”, the binding signal was 8490 fluorescence intensity (a.u.).

As to “GTGGAGGCGCGGTGGGGTGGGGAAGGAGTGTGTTTCGTGTCGGAGTCACCTAGTGCAG”, the binding signal was 15500 fluorescence intensity (a.u.). Consider “ATGTATGACGCTGTTGACTTTGTAACCAATATTTGACCATCGGAGTCACCTAGTGCAG”, for which the binding signal was 13400 fluorescence intensity (a.u.). For “TGCTTCTTGGACATCGCATCATATTTAAGCATGTTTTCCTCGGAGTCACCTAGTGCAG”, the binding signal is 10500 fluorescence intensity (a.u.). “AACTGAATTGTTGGTTTTTTCGGTTTTCGGTTGTCAGTTCCGGAGTCACCTAGTGCAG”: the binding signal was 11900 fluorescence intensity (a.u.).

In the case of “TTCATTTTCAATTCCCGTCCTCATTCTTCTTATGATATTTCGGAGTCACCTAGTGCAG”, the binding signal is 8930 fluorescence intensity (a.u.). Regarding “TGTCAGTCACTGTCCCCTTCGTGGTCGTCTTCGCCACTTCCGGAGTCACCTAGTGCAG”, the binding signal was 9210 fluorescence intensity (a.u.). Take “CCGGGTTCCTGTTTTTTCAACGCATGCACACTTTAATCTACGGAGTCACCTAGTGCAG”: the binding signal is 9290 fluorescence intensity (a.u.). As for “CATCGATCGCACTAGTGTCGCTCTCTGGAAGTAATAGCCTCGGAGTCACCTAGTGCAG”, the binding signal is 8110 fluorescence intensity (a.u.). Turning to “TATAGATTTTCGTCTCCAACGCTTGACCGTCCGTTTTATTCGGAGTCACCTAGTGCAG”, the binding signal is 12800 fluorescence intensity (a.u.).

As for “TTGGGGAGGATTTTTTCTTTTCATTTCATAATTAATTTCCCGGAGTCACCTAGTGCAG”, the binding signal was 11400 fluorescence intensity (a.u.). For the sequence “GATTCTACTGCCCCGTTGACTAATTGTCTTCGTCAGGATCCGGAGTCACCTAGTGCAG”, the binding signal was 17900 fluorescence intensity (a.u.). Regarding “GGGGTGAACATTTCTTTCTTTCTGGTATTGTGGTTGAGGGCGGAGTCACCTAGTGCAG”, the binding signal was 19300 fluorescence intensity (a.u.). “CACAGATCCACTCCATTGCTTCACTACTGCTTTGCTTTTGCGGAGTCACCTAGTGCAG”: the binding signal was 11000 fluorescence intensity (a.u.). In the case of “AGATTTTTTTGAACTTTCTGTCTGGGTCGGCTGTTTGTGTCGGAGTCACCTAGTGCAG” it was 10500 fluorescence intensity (a.u.). Take “CTGGTAGGATTGCTGCTTGCTTTGCCTTCACGTCATTATCCGGAGTCACCTAGTGCAG”: the binding signal is 11200 fluorescence intensity (a.u.).
